Here are results for 8 compounds from PubChem BioAssay (Tox21).

A number with no mark means an inactive call. Inconclusive results are not listed. Active and inactive are the calls of the source. Unless noted, calls come from the whole dose curve; as a rule, active = well fitted curve in the direction sought with a large enough effect in the repeat runs; inconclusive = weak or mixed curves; inactive = no such curve, though single readings can be large; an effect the other way counts as inactive or inconclusive.

A short description of test [1]: qHTS assay to identify small molecule antagonists of the estrogen related receptor (ERR) signaling pathway from Tox21 library - cell viability counter screen (AID 1224834). Note: nearly all actives have a fitted effect of over 30% in size. Put shortly:
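Cytotoxicity of test substances is gauged in the same ERR cells used for the antagonist screen, after 17.5 h of compound treatment at 37 C, by CellTiter-Fluor fluorescence measured after 30 min.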
On the technique in general: In qHTS, concentration-response curves come from the screen itself.

For test [2], the target named is Luciferin 4-monooxygenase (Photinus pyralis) (UniProt P08659). Description: qHTS assay to identify small molecule inhibitors of firefly luciferase (AID 1224835). Note: nearly all actives have a fitted effect of over 25% in size. Note: potency is the fitted concentration of half-maximal effect. The method in brief:
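Quantitative HTS format; KM concentrations of both substrates. Purified P. pyralis FLuc activity quantified from luminescence images.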

A short description of test [3]: qHTS assay to identify small molecule agonists of the constitutive androstane receptor (CAR) signaling pathway - cell viability counter screen (AID 1224836). Note: nearly all actives have a fitted effect of over 45% in size. Put shortly: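 Viability read-out: CellTiter-Fluor fluorescence after 23 h compound exposure at 37 C/5% CO2 in double-stable HepG2-CYP2B6-hCAR cells, with PK11195 present at 0.75 uM final; compounds tested in 15-point titration.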

Test [4] in a line: qHTS assay to identify small molecule antagonists of the constitutive androstane receptor (CAR) signaling pathway - cell viability counter screen (AID 1224837). Note: nearly all actives have a fitted effect of over 45% in size. Put shortly: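 Multiplexed cytotoxicity read-out for the CAR antagonist screen: double-stable HepG2-CYP2B6-hCAR cells co-treated with 50 nM CITCO (final) and compound over 15 concentrations, incubated 23 hr, then assessed by CellTiter-Fluor fluorescence.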

The target in test [5] is Nuclear receptor subfamily 1 group I member 3 (Homo sapiens) (UniProt Q14994). Put plainly: qHTS assay to identify small molecule antagonists of the constitutive androstane receptor (CAR) signaling pathway (AID 1224838). Note: nearly all actives have a fitted effect of over 40% in size. The method in brief: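 Compounds were titrated across 15 concentrations onto HepG2 cells double-stably expressing hCAR and a CYP2B6-2.2kb reporter, together with 50 nM CITCO (final). After 24 h at 37 C, luciferase activity was measured by luminescence.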
Nuclear receptor subfamily 1 group I member 3 (Homo sapiens), sequence (Q14994 whole entry, looked up): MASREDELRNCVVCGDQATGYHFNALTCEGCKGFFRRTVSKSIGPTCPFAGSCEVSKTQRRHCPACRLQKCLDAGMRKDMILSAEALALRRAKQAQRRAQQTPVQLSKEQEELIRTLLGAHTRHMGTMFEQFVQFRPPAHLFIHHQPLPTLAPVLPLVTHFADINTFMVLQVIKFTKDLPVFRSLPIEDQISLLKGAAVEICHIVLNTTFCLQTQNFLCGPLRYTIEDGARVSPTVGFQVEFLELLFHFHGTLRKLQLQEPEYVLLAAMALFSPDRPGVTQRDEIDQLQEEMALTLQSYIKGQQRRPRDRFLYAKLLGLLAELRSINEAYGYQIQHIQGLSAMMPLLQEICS

The target is the same in test [6]. Put plainly: qHTS assay to identify small molecule agonists of the constitutive androstane receptor (CAR) signaling pathway (AID 1224839). Note: nearly all actives have a fitted effect of over 15% in size. Note: potency is the fitted concentration of half-maximal effect. Put shortly: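 Luminescence read-out (ONE-Glo, 30 min, room temperature) from double-stable HepG2-CYP2B6-hCAR cells exposed 24 h to 15-point compound series in presence of 0.75 uM PK11195 final.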
A short description of test [7]: qHTS assay to identify small molecule antagonists of the estrogen related receptor signaling pathway with the pleiotropic PPARgamma coactivator (PGC) from Tox21 10K library - cell viability counter screen (AID 1224840; active = well fitted cell-killing curve with a large enough effect in the repeat runs, not every such curve was filed as active; note: nearly all actives have a fitted effect of over 40% in size). The method in brief:
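Step one, plate 2,000 PGC/ERR cells per well; step two, incubate 6 h at 37 C/5% CO2; step three, pin-transfer compounds; step four, incubate 17.5 h; step five, add CellTiter-Fluor and read fluorescence after 30 min.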

Test [8] concerns the target Thyrotropin receptor (Homo sapiens) (UniProt P16473). Put plainly: qHTS assay to identify small molecule agonists of the thyroid stimulating hormone receptor (TSHR) signaling pathway (AID 1224843; calls by dose curve; note: nearly all actives have a fitted effect of over 45% in size). The method in brief: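 Cell line HEK293 with TSHR; density 800/well. Exposure 30 min RT. Readout HTRF cAMP (cAMP-d2/anti-cAMP-cryptate), 1 h RT before reading.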
The nature of test [9]: qHTS assay to identify small molecule agonists of the hypoxia (HIF-1) signaling pathway - cell viability counter screen (AID 1224844; calls by dose curve; note: nearly all actives have a fitted effect of over 50% in size). The method in brief:
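Tox21 10K compounds were added to HRE-bla ME-180 cells (0.5% dialyzed FBS) and incubated 17 hrs at 37C; ATP-based CellTiter-Glo luminescence then reported cell viability in the same wells.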

A short description of test [10]: qHTS assay to identify small molecule agonists of H2AX (AID 1224845; active = well fitted activation curve with a large enough effect in the signal ratio in the repeat runs, not every such curve was filed as active; the % refers to the signal ratio). The method in brief:
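Wild-type CHO-K1 cells plated overnight, then exposed 3 hr at 37C to compounds at 15 concentrations (0.76% DMSO). Lysed, then HTRF anti-pH2AX(S139)-cryptate/anti-H2AX-d2 detection after 24 hr at room temperature; emissions 665 and 620 nm.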

Test [11] can be described thus: qHTS assay to identify small molecule agonists of H2AX - cell viability counter screen (AID 1224847; calls by dose curve; note: top concentration of the series differs between compounds; nearly all actives have a fitted effect of over 30% in size). Put shortly: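 CHO-K1 wt, 1000 cells/well, o/n 37C; cpds 15 conc, 3 h 37C, 0.76% DMSO; CellTiter-Glo, 30 min RT, luminescence.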
Test [12] is described as follows: qHTS RealTime-Glo MT Cell Viability Assay in HepG2 cells - 24 hour (AID 1224867). Note: nearly all actives have a fitted effect of over 50% in size. Put shortly: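 Tox21 10K library screened in qHTS format on HepG2 cells carrying RealTime-Glo reagents. Compounds were added after a 5 h preincubation, and the luminescent signal from continuous culture was measured repeatedly during 40 h treatment.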
Test [13] can be described thus: qHTS RealTime-Glo MT Cell Viability Assay in HEK293 cells - 32 hour (AID 1224868). For activity change, negative = cytotoxic: top concentration of the series differs between compounds. Note: nearly all actives have a fitted effect of over 50% in size. Note: potency is the fitted concentration of half-maximal effect. The method in brief:
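Luminescence generated by NanoLuc from substrate produced by living HEK293 cells served as the viability signal. Each value reflects the reading at its stated time point during continuous 40 h compound exposure at 37 C.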

Test [14] is described as follows: A CellTox Green Cytotoxicity Assay to monitor cytotoxicity in HEK293 cells - 0 hour (AID 1224869). Note: nearly all actives have a fitted effect of over 50% in size. Put shortly:
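Cytotoxicity was tracked continuously in HEK293 cells by a DNA-binding dye excluded from viable cells. Compounds were transferred in DMSO 5 h after seeding; fluorescence was recorded at intervals up to 40 h.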

Test [15] in a line: qHTS RealTime-Glo MT Cell Viability Assay in HepG2 cells - 40 hour (AID 1224870). Note: nearly all actives have a fitted effect of over 50% in size. Put shortly: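 HepG2 cells mixed with RealTime-Glo MT reagents (NanoLuc plus cell-permeant prosubstrate) were seeded at 600 cells/well, incubated 5 h at 37 C/5% CO2, then pinned with compounds in DMSO; nonlytic luminescence tracked viability during 40 h treatment.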
A short description of test [16]: qHTS assay to identify small molecule agonists of the hypoxia (HIF-1) signaling pathway (AID 1224846; active = well fitted activation curve with a large enough effect in the signal ratio in the repeat runs, not every such curve was filed as active; the % refers to the signal ratio). Put shortly: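 Steps: seed ME-180 HRE-bla cells (2,000/well, 0.5% dialyzed FBS); incubate 5 hrs at 37C; pin-transfer compounds or DMSO; incubate 17 hrs; add LiveBLAzer B/G substrate CCF4-AM; measure reporter activation by FRET.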
The nature of test [17]: qHTS assay to identify small molecule antagonists of the estrogen related receptor (ERR) signaling pathway from Tox21 library (AID 1224848). Note: nearly all actives have a fitted effect of over 50% in size. Put shortly: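 Screening used an ERR reporter line supplied by NTP, exposed for 18 h at 37 C to library compounds delivered in DMSO. Signal was luciferase luminescence developed with ONE-Glo at room temperature for 30 min.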
A short description of test [18]: qHTS assay to identify small molecule agonists of the estrogen related receptor (ERR) signaling pathway from Tox21 library (AID 1224849; calls by dose curve; note: nearly all actives have a fitted effect of over 15% in size). As to conditions: ERR reporter cell line, ONE-Glo luciferase, 18 h; at 92.4 µM (top of the series) unless noted. Put shortly:
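Agonist signal is luciferase luminescence from an ERR reporter cell line treated 18 h at 37 C with DMSO-dissolved compounds, read 30 min after ONE-Glo addition at room temperature.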

Test [19] is described as follows: qHTS assay to identify small molecule agonists of the estrogen related receptor signaling pathway with the pleiotropic PPARgamma coactivator (PGC) from Tox21 10K library (AID 1224842). Note: nearly all actives have a fitted effect of over 15% in size. Put shortly:
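PGC/ERR reporter cells (NTP line) were seeded 2,000 per well, rested 6 h at 37 C/5% CO2, then pin-dosed with compounds in DMSO for 18 h at 37 C; luciferase read by One-Glo luminescence after 30 min at room temperature.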
% is set by controls: 0 for no effect and ±100 for the full control effect.

Luciferin 4-monooxygenase (Photinus pyralis), sequence (P08659 whole entry, looked up): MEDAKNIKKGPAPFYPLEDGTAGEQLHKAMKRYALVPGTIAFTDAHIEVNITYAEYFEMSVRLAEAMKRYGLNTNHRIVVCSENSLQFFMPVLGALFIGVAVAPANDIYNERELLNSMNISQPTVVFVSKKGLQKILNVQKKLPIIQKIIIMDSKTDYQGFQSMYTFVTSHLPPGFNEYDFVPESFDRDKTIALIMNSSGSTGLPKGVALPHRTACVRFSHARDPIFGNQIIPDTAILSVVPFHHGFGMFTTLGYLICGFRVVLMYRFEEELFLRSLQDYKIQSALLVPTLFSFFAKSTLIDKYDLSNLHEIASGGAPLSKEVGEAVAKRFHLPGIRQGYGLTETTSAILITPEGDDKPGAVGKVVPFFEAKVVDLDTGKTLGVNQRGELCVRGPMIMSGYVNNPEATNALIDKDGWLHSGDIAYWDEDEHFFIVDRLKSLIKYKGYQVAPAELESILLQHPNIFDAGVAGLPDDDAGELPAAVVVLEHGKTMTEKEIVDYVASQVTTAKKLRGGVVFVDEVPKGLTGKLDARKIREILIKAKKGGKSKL
Thyrotropin receptor (Homo sapiens), sequence (P16473 whole entry, looked up): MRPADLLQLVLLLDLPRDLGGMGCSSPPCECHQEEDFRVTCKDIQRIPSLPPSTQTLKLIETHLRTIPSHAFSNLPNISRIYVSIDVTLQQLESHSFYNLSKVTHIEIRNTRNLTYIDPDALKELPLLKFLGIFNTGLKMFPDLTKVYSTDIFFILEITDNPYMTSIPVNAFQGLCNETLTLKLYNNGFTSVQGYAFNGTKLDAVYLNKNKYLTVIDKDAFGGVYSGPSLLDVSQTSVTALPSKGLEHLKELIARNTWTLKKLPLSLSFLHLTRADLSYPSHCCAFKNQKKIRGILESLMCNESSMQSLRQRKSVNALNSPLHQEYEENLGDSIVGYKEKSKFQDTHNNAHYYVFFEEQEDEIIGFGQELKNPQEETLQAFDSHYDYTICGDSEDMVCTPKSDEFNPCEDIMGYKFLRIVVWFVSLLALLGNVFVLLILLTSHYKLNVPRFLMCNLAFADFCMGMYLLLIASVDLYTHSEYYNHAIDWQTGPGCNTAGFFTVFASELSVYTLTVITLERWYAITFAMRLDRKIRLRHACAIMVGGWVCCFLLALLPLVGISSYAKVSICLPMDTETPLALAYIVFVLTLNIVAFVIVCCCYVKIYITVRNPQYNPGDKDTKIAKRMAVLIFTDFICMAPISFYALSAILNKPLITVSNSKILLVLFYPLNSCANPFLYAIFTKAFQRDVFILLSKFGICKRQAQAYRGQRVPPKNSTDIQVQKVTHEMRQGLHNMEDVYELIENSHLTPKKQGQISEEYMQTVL

On to `COc1cc(N)c(Cl)cc1C(=O)NC1CCN(Cc2ccccc2)CC1`, for which the Potency result in test [1], in test [2], in test [3], in test [4], in [5] and in test [7] was “inactive” throughout. Besides, the Potency result in [8], in [9], in test [10], in test [11], in [12] and in test [14] was “inactive” throughout. Further, the Potency result in [15] is “inactive”. Further, the figures for the Potency in test [6] and in test [13] were 6.68 µM (active) and 19 µM (active), respectively.
Regarding `CO[C@@]1(NC(=O)CSCC#N)C(=O)N2C(C(=O)O)=C(CSc3nnnn3C)CS[C@@H]21`, the Potency entry in test [1], in [2], in [3], in test [4], in [5] and in test [6] was “inactive” each time. The Potency result in test [7], in test [9], in [10], in [11], in [12] and in test [13] was “inactive” each time. Also, the Potency result in [14] and in [15] was “inactive” throughout.
On to `O=c1oc2c(O)c(O)cc3c(=O)oc4c(O)c(O)cc1c4c23`, for which the viability change, negative = cytotoxic is -2.26% [at 19 µM] in test [1], -3.24% [at 19 µM] in test [3] and -7.93% [at 19 µM] in test [7]. Further, the Potency in [2] is 12 µM (active). Besides, the activity change, negative = cytotoxicity in [4] is 9.67% [at 19 µM]; in test [9], 0.799% [at 15.8 µM]; in test [11], 0.906% [at 31.6 µM]; in test [12], -9.61% [at 15.8 µM]. The activity, negative = inhibition in test [5] was 7.54% [at 19 µM]; in test [17], 4.6% [at 19 µM]. The activation in [6] was -0.67% [at 19 µM]; in test [16] it was -0.716% [at 15.8 µM]. Moreover, the activity change, positive = activation in test [18] was 2.5% [at 19 µM]. In addition, the activity change, negative = cytotoxic is -21.3% [at 15.8 µM] in test [13] and -12.4% [at 15.8 µM] in test [15]. Moreover, in test [14], the cytotoxicity was 10.4% [at 15.8 µM].
On to `CC(C)O`, for which the Potency result in test [1], in test [2], in test [3], in test [4], in test [5] and in test [6] was “inactive” each time. Also, the Potency entry in test [7], in [11], in [12], in test [13] and in [14] was “inactive” throughout.
Take `CC(C)c1ccccc1`: the Potency result in [1], in test [2], in [3], in test [4], in [5] and in test [6] was “inactive” in each case. Moreover, the Potency entry in test [7], in test [8], in test [9], in test [10], in test [11] and in test [12] was “inactive” each time. Further, the Potency result in test [13], in test [14] and in test [15] was “inactive” throughout. The outcome in [16] was inactive.
`O=C(O[C@@H](C(=O)O)[C@@H](OC(=O)c1ccccc1)C(=O)O)c1ccccc1`: the Potency result in test [1], in test [2], in test [3], in [4], in test [5] and in [6] was “inactive” throughout. For the same compound, the Potency result in [7], in [19], in [9], in test [10], in [11] and in test [17] was “inactive” throughout. The Potency result in [12], in test [13], in [14] and in test [15] was “inactive” each time. Moreover, the compound was called inactive in test [16]. In addition, the activity change, positive = activation in test [18] is -13.3%.
Regarding `O=Cc1ccc(F)c(Br)c1`, the Potency entry in [1], in test [2], in test [3], in test [4], in [5] and in [6] was “inactive” in each case. Besides, the Potency entry in [7], in test [8], in test [9], in test [10], in test [11] and in [12] was “inactive” each time. Also, the Potency entry in [13], in [14] and in test [15] was “inactive” throughout. For the same compound, in test [16], the outcome was inactive.
In the case of `Cc1c(-c2ccccc2)oc2c(C(=O)OCCN3CCCCC3)cccc2c1=O`, the Potency entry in test [1], in test [2], in test [3], in test [4], in test [5] and in test [6] was “inactive” throughout. The Potency entry in test [7], in test [8], in test [9], in test [10], in test [11] and in [12] was “inactive” throughout. The Potency result in [14] and in test [15] was “inactive” each time.
